Records with an inconclusive call do not appear. Calls of active or inactive are those of the source. Calls follow the shape of the dose curve; as a rule, active = well fitted inhibition curve with a large enough effect; inconclusive = small, poorly fitted or top-dose-only effect; inactive = flat fitted curve, though single readings scatter.
Potency is read from the fitted curve at half-maximal effect.

This experiment deals with Luciferin 4-monooxygenase (Photuris pensylvanica) (UniProt Q27757). Kind of experiment: Secondary Assay for Luciferase (Kinase-Glo TM) Inhibition Counterscreen.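 As to activity, negative = inhibition: 0% = DMSO only and -100% = 40 µM SIB 1757 full inhibition.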 Conditions: Kinase-Glo luciferase enzyme, luminescence; series mostly up to 58.1 µM; activity, negative = inhibition: at the top concentration. As to the method:
NIH Chemical Genomics Center [NCGC] Malcolm Walkinshaw, Hugh Morgan, Linda Gilmore University of Edinburgh, UK MLPCN Grant: 1 R03 MH085697-01 NCGC Assay Overview: Luciferase (Kinase-Glo, Promega Corporation) was assayed for its ability to generate light using ATP and luciferin as substrates. The ATP concentration in the assay (10 uM) was within the linear range of enzyme activity for the assay conditions used. This assay was used as an counter screen for human pyruvate kinase M2 isoform.
NCGC Assay Protocol Summary: Four uL of substrate mix (final concentration, 50 mM imidazole pH 7.2, 50 mM KCl, 7 mM MgCl2, 10 uM ATP, 0.01% Tween 20, 0.05% BSA) was dispensed into white 1536 well plates. Twenty-three nL of compound was delivered by a pin tool and 2 uL of luciferase detection mix (Kinase-Glo, Promega)) was added. Following 8-minute incubation at ambient temperature, luminescence was measured by a ViewLux (Perkin Elmer) at 5 seconds exposure/plate. Data were normalized to the controls for basal activity (DMSO only) and 100% inhibition (40 uM SIB 1757) and curve fitting was performed using Hill equation.
Background: Kinase-Glo measures the ATP left after a reaction by luminescence.
For the compound `Cc1cccc(NS(=O)(=O)c2ccc3c(c2)CCC(=O)N3)c1`, the “activity, negative = inhibition” value is -6.26% (inactive). The same measure, in the same setting: in the case of `O=C1c2ccccc2C(=O)N1c1cnc2ccccc2c1` it was 0.332% (inactive).

As for `c1ccc(-c2nc(-c3ccccn3)no2)cc1`, the Potency was 3.66 µM (active). For the compound `Cc1ccc(NS(=O)(=O)c2cc3c(cc2-c2ccccc2)NC(=O)CO3)cc1C`, the “activity, negative = inhibition” value is -0.564% (inactive). On the same count and under the same terms, in the case of `COc1ccccc1NS(=O)(=O)c1ccc2c(c1)CCC(=O)N2` it was 1.44% (inactive). For `Cc1ccc(OC2=NS(=O)(=O)c3ccccc32)cc1`, the “activity, negative = inhibition” value was -1.98% (inactive). Same read-out and setting: in the case of `Cc1ccc(NS(=O)(=O)c2cc3c(cc2C)NC(=O)CO3)cc1C` it was -0.951% (inactive); in that of `COc1ccc2c(c1)c1ccc3c(c1n2C)C(=O)C=CC3=O`, -11.3% (inactive); in that of `O=C1c2ccccc2C(=O)N1c1ccc2ccccc2n1`, -1.93% (inactive). As for `Cc1ccc(NS(=O)(=O)c2ccc(-c3ccccc3)cc2)cc1C`, the “activity, negative = inhibition” value was 3.13% (inactive). `CC[n+]1c(C)sc2sc3ccccc3c21`: the “activity, negative = inhibition” value is 0.171% (inactive). Still for that read-out and setting: in the case of `O=C1CCc2cc(S(=O)(=O)Nc3ccccc3Cl)ccc2N1` it was -4.09% (inactive).

`O=C(Nc1ccc(N2CCOCC2)cc1)c1cn2ccccc2n1`: the Potency was 6.51 µM (active).

Consider `O=[N+]([O-])c1cc2oc3c(c2c(C=NCc2ccccc2)c1O)CCCC3`, for which the “activity, negative = inhibition” value is -0.834% (inactive). Same read-out and setting: in the case of `Cc1ccc(NS(=O)(=O)c2ccc3c(c2)CCC(=O)N3)cc1` it was -4.6% (inactive); in that of `Cc1ccc(NS(=O)(=O)c2cc3c(cc2N(C)C)NC(=O)CC3)cc1C`, 0.348% (inactive); in that of `Cc1ccc(N2C(=O)c3ccccc3C2=O)c(C)c1`, -3.43% (inactive). Still for that read-out and setting: in the case of `Cc1ccc(NS(=O)(=O)c2ccc3c(c2)CCO3)cc1C` it was 2.64% (inactive); in that of `Cc1ccc(S(=O)(=O)/N=C2/C=C(Sc3ncn[nH]3)C(=O)c3ccccc32)c(C)c1`, -4.73% (inactive). Regarding `O=C(Nc1cccc(O)c1)C(=O)Nc1ccccn1`, the Potency is 20.6 µM (active). `O=C1c2ccccc2C(=O)N1C1CCCCC1`: the “activity, negative = inhibition” value was 0.793% (inactive).

With `O=C1CCc2cc(S(=O)(=O)Nc3cccc(Cl)c3)ccc2N1`, the “activity, negative = inhibition” value was -0.248% (inactive). `CN(C)c1cccc(S(=O)(=O)N2CCN(S(=O)(=O)c3ccc4c(c3)OCCO4)CC2)c1`: the “activity, negative = inhibition” value is -3.54% (inactive). Still for that read-out and setting: in the case of `O=C(COC(=O)CCC(=O)c1ccc(F)cc1)Nc1ccc(F)cc1F` it was -4.06% (inactive); in that of `COc1ccc(S(=O)(=O)Nc2ccc(C)c(C)c2)cc1`, -2.2% (inactive). Still for that read-out and setting: in the case of `Cc1ccc(NS(=O)(=O)c2ccc3c(c2)N(C)CCO3)cc1C` it was 0.646% (inactive); in that of `Cc1c(C(=O)NC(=S)Nc2ccc(NC(=O)c3cccs3)cc2)oc2ccccc12`, -3.45% (inactive). The same measure, in the same setting: in the case of `O=C1c2ccccc2C(=O)N1c1cc(=O)c2ccccc2[nH]1` it was 1.52% (inactive); in that of `O=C1CCc2cc(S(=O)(=O)Nc3cccnc3)ccc2N1`, -1.37% (inactive). With `COc1ccc(C(=O)C[n+]2ccc(N)c(C)c2C)cc1`, the “activity, negative = inhibition” value was -1.09% (inactive).

On to `O=C1c2ccccc2C(=O)N1Cc1ccccc1`, for which the “activity, negative = inhibition” value was -0.279% (inactive).

On to `O=C1c2ccccc2C(=O)N1Cc1ccccn1`, for which the “activity, negative = inhibition” value was -3.08% (inactive). In the case of `Cc1ccc(NS(=O)(=O)c2ccc3ccccc3c2)cc1C`, the “activity, negative = inhibition” value is 1.5% (inactive). Still for that read-out and setting: in the case of `COc1ccccc1N1C(=O)c2ccccc2C1=O` it was 0.884% (inactive); in that of `O=S1(=O)N=C(Oc2ccccc2Cl)c2ccccc21`, 0.85% (inactive); in that of `Nc1cc(S(=O)(=O)N2CCN(S(=O)(=O)c3ccc4c(c3)OCCO4)CC2)ccn1`, -17.1% (inactive).

For the compound `CCCCN1C(=O)c2ccccc2C1=O`, the “activity, negative = inhibition” value is 0.2% (inactive). For the compound `O=S(=O)(c1ccc2c(c1)OCCO2)N1CCN(S(=O)(=O)c2c(F)cccc2F)CC1`, the Potency result is “inactive”. On to `Oc1ccc(C23CC4CC(CC(C4)C2)C3)cc1O`, for which the “activity, negative = inhibition” value was -1.06% (inactive).

On to `Cc1ccccc1OC1=NS(=O)(=O)c2ccccc21`, for which the “activity, negative = inhibition” value is -2.81% (inactive).

Values taken from PubChem BioAssay AID2530 (National Center for Advancing Translational Sciences (NCATS), 2010).
